Measured values taken from PubChem BioAssay (NCI).
Several values for one entry are separate records, joined by “and”; a condition that tells them apart may be missing. Identical values can stand only once. About 83,000 compounds went through this panel and 20% of them were active in at least one assay; those are over-represented in the sample as a whole.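 Interpretation: 100, growth as untreated; towards 0, rising growth inhibition; 0, no net growth; 0 to -100, cell death. Compounds scoring below 10 were considered active.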 Activity calls are given as the source filed them.

Tests used:
Assay in all cases: NCI-60 one-dose screen, 48 h (100 = growth as untreated, 0 = no growth, -100 = all killed)
Conditions in all cases: 10 µM unless noted
[1] = system: DU-145 prostate
[2] = system: K-562 leukemia
[3] = system: MALME-3M melanoma
[4] = system: MDA-MB-231 breast
[5] = system: RXF 393 renal
[6] = system: SF-268 CNS
[7] = system: SF-295 CNS
[8] = system: SF-539 CNS
[9] = system: UACC-257 melanoma
[10] = system: M14 melanoma

Measured: growth

Cc1c(Cl)c(C)c(Cc2c(C)c(Cl)c(C)c(Cl)c2O)c(O)c1Cl
active: [3] -3.69% | [4] 2.41% | [5] 4.04% | [7] 0.164% | [9] -0.631%
inactive: [1] 30.2% | [2] 20.1% | [6] 19.6% | [8] 15.7% | [10] 22.6%

Nc1nc(N)c2cc(S(=O)(=O)c3ccccc3)ccc2n1
inactive: [1] 30.3% and 40.9% | [2] 16.7% and 26.1% | [3] 58.1% and 29% | [4] 48.9% and 51.8% | [5] 62% and 85.6% | [6] 40.1% and 38% | [7] 18.9% | [8] 30.5% and 21.8% | [9] 39% and 59.2% | [10] 35.2% and 31.9%

CC(C)(C)C1=CC(=O)C(C(C)(C)C)=CC1=O
inactive: [1] 120% and 98.9% | [2] 105% and 107% | [3] 94.5% and 107% | [4] 107% and 109% | [5] 90.2% and 105% | [6] 108% and 94.3% | [7] 99.6% and 104% | [8] 87.3% and 108% | [9] 90.5% and 85% | [10] 105%

CCN(CC)CCNC(=O)c1ccc(NCN2C(=O)NC(c3ccccc3)(c3ccccc3)C2=O)cc1
inactive: [1] 108% and 122% | [2] 110% and 108% | [3] 96.1% | [4] 114% and 103% | [5] 106% and 118% | [6] 102% and 101% | [7] 94.1% | [8] 104% | [9] 100% and 106% | [10] 105% and 96.3%

O=c1[nH]c(=O)n(C2OC(CO)C(O)C2O)cc1I (configuration not stated)
inactive: [1] 117% and 112% | [2] 95.1% and 128% | [3] 100% and 107% | [4] 109% and 111% | [5] 114% and 123% | [6] 102% and 112% | [7] 125% and 102% | [8] 105% and 102% | [9] 97.3% and 101% | [10] 104% and 90.5%

CC(=O)/C(N=Nc1ccc(S(=O)(=O)c2ccc(N=N/C(C(C)=O)=C(/C)O)cc2)cc1)=C(\C)O
inactive: [1] 104% | [2] 111% | [3] 106% | [4] 113% | [5] 165% | [6] 101% | [7] 118% | [8] 112% | [9] 109% | [10] 105%

O=C(c1ccccc1)C1(Br)CCCCC1
inactive: [1] 105% | [2] 98% | [3] 95.1% | [4] 94.3% | [5] 113% | [6] 92% | [7] 93.4% | [8] 93.5% | [9] 98.7% | [10] 98.6%

Nc1ccccc1SC1CC(=O)N(c2ccc(I)cc2)C1=O (configuration not stated)
inactive: [1] 92.7% | [2] 82.9% | [3] 75.6% | [4] 91% | [5] 115% | [6] 84.1% | [7] 93.8% | [8] 89.6% | [9] 89.2% | [10] 88%

CN(C)CC(CN(C)C)C(O)c1ccccc1 (configuration not stated)
inactive: [1] 110% | [2] 94.5% | [3] 105% | [4] 114% | [5] 110% | [6] 99% | [7] 96.9% | [8] 90.7% | [9] 102% | [10] 96.4%

CCOC(=O)C1=CC(=O)CC(C)(C)O1
inactive: [1] 123% and 110% | [2] 42% and 104% | [3] 112% and 110% | [4] 114% and 106% | [5] 118% and 114% | [6] 108% and 103% | [7] 125% and 114% | [8] 110% and 109% | [9] 106% and 95.7% | [10] 99.6% and 112%

NCCCCCC(=O)O
inactive: [1] 124% [middle of 4 runs] | [2] 112% [middle of 4 runs] | [4] 112% and 105% and 109% | [5] 110% and 113% and 127% | [7] 104% [middle of 4 runs] | [8] 101% [middle of 4 runs] | [9] 102% and 96.4% and 105% | [10] 106% [middle of 4 runs]

N#Cc1c[nH]n2ccnc12
inactive: [1] 111% | [2] 106% | [3] 106% | [4] 111% | [5] 113% | [6] 107% | [7] 99.8% | [8] 104% | [9] 97.7% | [10] 94.9%

N#Cc1ccc(/C=C/C(=O)c2ccccc2)cc1
inactive: [1] 80.8% and 102% | [3] 89.2% and 110% | [4] 103% | [6] 101% | [7] 93.7% and 118% | [8] 103% and 110% | [9] 80% and 114% | [10] 98.6% and 102%
active: [2] -35.8% and 6.11%

O=C(Nc1ccccc1)OCC(CN1CCCCC1)OC(=O)Nc1ccccc1 (configuration not stated)
inactive: [1] 107% | [2] 89% | [3] 90.8% and 109% | [4] 30.7% and 79.2% | [5] 60% and 86.8% | [6] 79.2% and 94.7% | [7] 96.5% and 97.9% | [8] 87.5% and 96.2% | [9] 93.7% and 93.2% | [10] 86.6% and 108%

COc1ccc(C(=O)C(O)c2ccc(OC)cc2)cc1 (configuration not stated)
inactive: [1] 110% and 103% | [2] 101% and 103% | [3] 92.2% and 103% | [4] 104% and 112% | [5] 125% and 103% | [6] 103% and 101% | [7] 104% and 107% | [8] 105% and 103% | [9] 104% and 101% | [10] 101% and 99.9%

Cc1ccc([N+](=O)[O-])cc1Br
inactive: [1] 110% | [2] 86.3% | [3] 102% | [4] 104% | [5] 111% | [6] 104% | [7] 97.7% | [8] 91.7% | [9] 79.7% | [10] 95.1%

Cc1cc(=NO)cc(C)n1O
inactive: [1] 101% | [2] 96.8% | [3] 112% | [4] 118% | [5] 123% | [6] 99.2% | [7] 94.4% | [8] 104% | [9] 112% | [10] 108%

COC(=O)c1ccccc1Cl
active: [2] 8.26%
inactive: [1] 106% | [3] 95% | [4] 111% | [5] 121% | [6] 98.9% | [7] 92.1% | [8] 93.5% | [9] 102% | [10] 102%

COc1ccc2oc3c(ccc[n+]3C)c(=O)c2c1
inactive: [1] 113% | [2] 99% | [3] 102% | [4] 110% | [5] 108% | [6] 101% | [7] 99.5% | [8] 98.2% | [9] 87.3% | [10] 102%

CCOC(=O)c1ccc(N2C(=O)C(Cl)(c3ccccc3)C2c2ccco2)cc1 (configuration not stated)
inactive: [1] 65.4% | [2] 31.1% | [3] 86.7% | [4] 80% | [5] 99.7% | [6] 77.8% | [7] 86.4% | [8] 96.2% | [9] 89.7% | [10] 98.7%

COc1ccc(CCO)cc1
inactive: [1] 110% | [2] 82.9% | [3] 92.1% | [4] 102% | [5] 105% | [6] 105% | [7] 103% | [8] 101% | [9] 96.4% | [10] 103%

COc1ccc2nccc(Cl)c2c1
inactive: [1] 101% | [2] 110% | [3] 103% | [4] 102% | [5] 105% | [6] 92.8% | [7] 107% | [8] 104% | [9] 91.9% | [10] 107%
